APOBEC3A inh – blocks human APOBEC3A ssDNA deamination; P31941; recombinant A3A, FAM/TAMRA ssDNA deamination fluorescence; inhibition, % at 20 µM; 330,000 compounds, 0.41% hits; AID 493011;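 active = at least 40% inhibition at 20 µM here, with at most 30% in a related deaminase screen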;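 also: plate controls were A3A with DMSO for no effect and wells lacking A3A enzyme for full effect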
eIF4H FP inh – inhibitors of RNA binding by human eIF4H; eIF4H fluorescence polarization binding assay; inhibition, % at 35 µM; 290,000 compounds, 0.94% hits;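 also: calls also rest on retests at 20 µM and on dose response follow-up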
MLLE-PAM2 inh – blocks PAM2 peptide binding to the PABP1 MLLE domain; P11940; GST-MLLE / FITC-PAM2 fluorescence polarization; inhibition, % at 20 µM; 360,000 compounds, 0.36% hits; AID 588489; in the data active = inhibition above about 35%, passing the limit was not always enough;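 also: plate controls were DMSO wells with GST-MLLE for no effect and wells lacking GST-MLLE protein for full effect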
A3G deaminase – inhibitors of human APOBEC3G DNA deaminase; Q9HC16; recombinant A3G, ssDNA deamination FAM/TAMRA fluorescence; inhibition, % at 20 µM; 330,000 compounds, 0.28% hits; AID 493012;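 active = inhibition of at least 40% at 20 µM, with no more than 30% in the related APOBEC3A deaminase screen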;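 also: plate controls were DMSO wells with A3G for no effect and wells lacking A3G enzyme for full effect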
PHOSPHO1 block – inhibitors of human PHOSPHO1 phosphatase | Q8TCT1 | recombinant PHOSPHO1, absorbance phosphatase assay | inhibition, % at 13.3 µM | 290,000 compounds, 1.1% hits; in the data active = inhibition above about 60%
Target sequence (Q8TCT1 whole entry, looked up): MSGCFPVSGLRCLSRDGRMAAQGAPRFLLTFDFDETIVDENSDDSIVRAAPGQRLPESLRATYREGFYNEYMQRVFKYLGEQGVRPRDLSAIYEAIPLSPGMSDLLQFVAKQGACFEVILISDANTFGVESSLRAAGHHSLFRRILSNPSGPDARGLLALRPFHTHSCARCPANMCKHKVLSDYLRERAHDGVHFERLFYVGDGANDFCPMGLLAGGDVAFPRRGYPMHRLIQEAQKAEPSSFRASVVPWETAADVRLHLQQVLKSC
PABP FP inh – PABP-poly(A) binding inhibition; 290,000 compounds, 1% hits; PABP-poly(A) RNA binding, fluorescence polarization; calls only at 35 µM; AID 2014;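 also: calls also rest on retests at 20 µM and on dose response follow-up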
Active calls of the source: *; i = inactive; ? = inconclusive; . = not tested or not shown; + = active, no number. Hits are enriched below; roughly 2.6% of the tested compounds scored in any of these assays. Unless noted, no rule for the calls is given here.

SMILES	APOBEC3A inh	eIF4H FP inh	MLLE-PAM2 inh	A3G deaminase	PHOSPHO1 block	PABP FP inh
Cc1ccc(NC(=O)CN(C)C(=O)C2CSC3(C)CCC(=O)N23)cc1 (stereo unspecified)	.	.	3	.	.	.
Cc1cc(NC(=O)C(C)SCC(=O)N(C)Cc2ccccc2F)no1 (stereo unspecified)	-3	.	10	-5	.	.
O=C(O)c1cc(Cl)c2c(c1)[C@@H]1C=CC[C@@H]1[C@H](c1ccc(S(=O)(=O)N3CCOCC3)cc1)N2	.	74*	24	.	0	+
O=C(CCS(=O)(=O)c1ccc(Br)cc1)N1CCCCCC1	18	94*	-3	34	58	i
COc1ccccc1NC(=O)CSC1=NCCN1	.	3	30	.	-8	i
CC1(C)Cc2c(c(-c3ccco3)[nH]c(=O)c2C#N)CS1	29	122	61*	11	-7	i
CCCCNC(=S)NNC(=O)c1csc(C)c1	-3	+	-18	-2	-18	+
Cc1cc2cc(CNC(=S)Nc3ccc(OC(F)F)cc3)ccc2n1C	-6	75*	39*	-10	-1	+
O=C(CSc1nc2ccccc2[nH]1)NCc1ccco1	0	4	-4	-3	25	i
COc1cc(CC(=O)OCC(=O)N(C)C2CCCCC2)cc(OC)c1OC	-4	.	-4	-4	.	.
COc1cc(C2Nc3cccc4cccc(c34)N2)ccc1O	-3	79*	-10	6	34	+
C/C=C/C=C/C(=O)[C@@H]1[C@@H]([C@]2(C)OC(=O)C(C)=C2O)[C@H]2/C(=C(O)/C=C/C=C/C)C(=O)[C@]1(C)C(=O)C2(C)O (stereo partly specified)	13	61*	-8	11	18	i
CC(C)c1ccc2nc3sc(C(=O)N4CCc5ccccc5C4)c(N)c3cc2c1	-2	-2	22	0	-16	i
CC(=O)C1=C(C)NC(SCC(=O)c2ccc(Cl)cc2Cl)=C(C#N)C1c1ccco1 (stereo unspecified)	1	12	-26	7	74*	i
CCOc1cc(C2C3=C(CCCC3=O)NC3=C2C(=O)CCC3)ccc1OCCO	-3	-8	41*	-2	-31	i
Cc1ccc(C(=O)Cn2c(-c3ccccc3)noc2=O)cc1	-1	-7	-4	-6	62*	i
CCC12OC(=N)C(C#N)(C1C)C(C#N)(C#N)C(c1ccccc1)O2 (stereo unspecified)	0	?	20	-3	1	+
Nc1nc(-c2ccco2)c(-c2ccco2)s1	19	?	44*	23	88*	?
COc1ccc(NC(=O)CSc2nc(O)c(Cc3ccccc3)c(=O)[nH]2)cc1	1	2	40*	-4	16	i
CCN1CCN(c2ccc(S(=O)(=O)N3CCCCC3)cc2NC(=O)c2cccc(OC(F)F)c2)CC1	39	.	-82	3	.	.
Cc1ccc(S(=O)(=O)/C(C#N)=C/c2c(N3CCN(Cc4ccccc4)CC3)nc3ccccn3c2=O)cc1	-3	?	13	-3	29	+
Cc1cc(Br)cn2c(Cc3ccccc3)c(-c3ccccc3)nc12	.	.	-4	.	.	.
COc1ccc(C2C(C(C)=O)=C(C)N=c3s/c(=C\c4ccco4)c(=O)n32)c(OC)c1 (stereo unspecified)	8	42	-95	-4	94*	i
N#C/C(=C\c1ccc(-c2cccc([N+](=O)[O-])c2)o1)C(=O)N1CCOCC1	-3	-6	5	-6	34	i
Cc1ccc(S(=O)(=O)N(C)c2ccc(OCC(=O)Nc3ccc(C(=O)N(C)C)cc3)cc2)cc1C	5	.	3	1	.	.
SMILES	APOBEC3A inh	eIF4H FP inh	MLLE-PAM2 inh	A3G deaminase	PHOSPHO1 block	PABP FP inh
CC(=O)Nc1ccc(S(=O)(=O)N(C)CC(=O)OCC(=O)c2ccc[nH]2)cc1	3	.	-2	7	.	.
CCOC(=O)c1cc2c(=O)n3ccccc3nc2n(Cc2ccccc2)c1=N	4	-10	-3	-2	4	i
CC1=C(C(=O)Nc2cccc(C(=O)NCc3ccccc3C)c2)SCCO1	0	-17	8	4	-1	i
CC(C)NCc1cccc([N+](=O)[O-])c1	-2	7	0	-9	-1	i
N#Cc1ccccc1S(=O)(=O)N1CCN(CC(O)c2ccccc2)CC1 (stereo unspecified)	3	7.2*	9	-2	18	i
CN1CCN(C(=O)c2cc3ccccc3cc2O)CC1	-6	.	8	-8	.	.
Cn1cc(Br)c(C(=O)NC2CCCCCC2)n1	3	80*	4	0	31	i
Cc1cc(C(=O)CSc2nnc(-c3cccnc3)n2-c2ccccc2F)c(C)n1CC1CCCO1 (stereo unspecified)	8	23	-19	-3	53	i
O=S(=O)([N-]c1nc2ccccc2nc1-[n+]1ccc(CCCc2ccccc2)cc1)c1cccs1	-2	116*	29	-7	24	+
CC1(OC(=O)CCc2ccccc2)C(=O)C=C2C=C(c3ccc(C#N)cc3)N(C3CCCCC3)C=C2C1=O (stereo unspecified)	-4	52	6	-7	35	+
Cc1ccc(SC2=C(Sc3ccc(C)cc3)C(=O)c3ccccc3C2=O)cc1	3	6	40	-4	25	i
CCN(CC(=O)Nc1c(F)cccc1F)C(=O)CNC(=O)c1ccc2c(c1)OCO2	-2	42	6	-6	17	+
CC1CN(C(=O)C2CCCCC2)C(C)CN1C(=O)C1CCCCC1 (stereo unspecified)	-3	-1	2	-5	-2	i
CC(=O)Oc1ccccc1/C=C/c1ccc2ccccc2[n+]1C	100	18	-114	32	-2	+
CC1CC(C)CN(C(=O)COC(=O)CCCN2C(=O)c3cccc4cccc(c34)C2=O)C1 (stereo unspecified)	0	-23	-34	-7	18	i
CN(Cc1cccc(F)c1)C(=O)c1cc(S(=O)(=O)N2CCOCC2)ccc1N1CCCC1	1	.	1	-3	.	.
Cc1ccc(-c2c3c([nH]c(=S)c2C#N)CCCC3)o1	30	56*	-42	49	84*	+
O=C(CSc1ccccc1C(=O)O)NC1CCCCCCC1	2	1	3	-1	2	i
CC12CCC3c4ccc(O)c([N+](=O)[O-])c4CCC3C1CCC2=O (stereo unspecified)	.	.	-41	.	.	.
COc1ccc(C(=O)/C=C/c2ccc(N3CCCCC3)c([N+](=O)[O-])c2)cc1	-2	+	2	0	-19	+
Cc1cc2ccccc2n1CCNC(=O)C1CCCC1	0	?	24	3	42	+
Cc1ccc(-c2ccc(/C=N/N3C(=O)C4C5C=CC(C6CC56)C4C3=O)o2)c([N+](=O)[O-])c1 (stereo unspecified)	-5	30	11	-9	69*	i
CCc1cccc(CC)c1NC(=O)CO/N=C(\C)c1cccs1	-2	0	-4	-8	-41	i

Screens: PubChem BioAssay, Sanford-Burnham Center for Chemical Genomics
